Each structure is given as a SMILES string. About 83,000 compounds went through this panel and 20% of them were active in at least one assay; those are over-represented in the sample as a whole.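 Cells were grown in 96-well plates and exposed to the test compound at a single concentration for 48 hours; results are reported as percent growth, with values below 10 considered active.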 Values without a mark were called inactive. Calls of active or inactive are those of the source.

The test has as its system HCT-15 colon. The experiment in a line: NCI-60 one-dose screen, 48 h (100 = growth as untreated, 0 = no growth, -100 = all killed). Particulars: 10 µM unless noted. The protocol:
Growth inhibition of the HCT-15 human tumor cell line is measured as a screen for anti-cancer activity. Cells are grown in 96 well plates and exposed to the test compound for 48 hours. Compounds are tested at a single concentration, which is 10^-5 M for most compounds. The reported endpoint is percent growth (GI% or GIPRCNT), where numbers from 0 - 100% represent growth inhibition, and numbers from -100% - 0 represent cell death. For example, a value of 40 represents 60% growth inhibition. A value of 0 means no net growth occurred over the course of the experiment. A value of -40 indicates 40% of cells at the beginning of the experiment died by the end of the experiment. A value of -100 means all cells are dead at the end of the experiment.
NCI-60 Human Tumor Cell Lines Screen was performed using the standard one-dose NCI protocol, which is described in more detail at https://dtp.cancer.gov/discovery_development/nci-60/default.htm.
Compounds with GIPRCNT values below 10 were considered active. Activity score was based on GIPRCNT using the following formula: […]
Score is 0 for GIPRCNT values of 100 or above, 50 for GIPRCNT values of 0, and 100 for GIPRCNT values of -100.
Turning to `O=C1Nc2cc(-c3ccc(NS(=O)(=O)c4ccccc4)cc3)ccc2/C1=C/c1ccc[nH]1`, the growth is 62.9%.

Consider `CCCCCCNC(=O)Oc1ccc(/C(=C(\C)c2ccccc2)c2ccc(OCCN3CCCCC3)cc2)cc1`, for which the growth was 8.13% (active).

On to `CCCCNC(=O)Oc1ccc(/C(=C(\C)c2ccccc2)c2ccc(OCCN3CCCCC3)cc2)cc1`, for which the growth was 9.66% (active).

In the case of `O=C(/C=C/c1ccc(F)cc1)c1ccc(NC(=O)N2CCN(c3cc4c(cc3F)c(=O)c(C(=O)O)cn4C3CC3)CC2)cc1`, the growth is 101%.

`O=C(Nc1ccc(-c2ccc3c(c2)NC(=O)/C3=C\c2ccc[nH]2)cc1)NC1CC1`: the growth was 88.3%.

`Cc1cc(C(=O)/C=C/c2ccc[nH]2)ccc1-n1ccc(C(F)(F)F)n1`: the growth is 84.1%.

As to `Cn1ccc2c1CC1CN(Cc3ccco3)C(=O)C1C2C(=O)O` (stereo not given), the growth was 95.8%.

As for `CCC(CC)NCC(C)(C)O`, the growth was 101%.

Turning to `COc1cc2c(c(OC)c1OC)CCC(c1cccc(NC(=O)c3cccc(Br)c3)c1)O2` (stereo not given), the growth was 87.7%.

For `Cc1cc2cc3ccc(N(C)C)cc3nc2cc1N`, the growth is 19.4%.

As to `CCN(CC)c1ccc(C(=O)c2ccccc2)cc1`, the growth was 105%.

Regarding `CCc1ccc(-c2cn3ccnc3c(-c3ccc4ncn(Cc5ccccc5)c4c3)n2)cc1`, the growth was 25.3%.

For `O=C(/C=C/c1c(-c2ccc(Cl)cc2)nn(-c2ccccc2)c1C(F)(F)F)c1ccc(Cl)cc1`, the growth was 77.7%.

Turning to `[O-][n+]1c(Cl)cc(Cl)c2ccccc21`, the growth was 99.8%.

Turning to `COc1cc(CC(=O)c2ccc(O)c(OC)c2)ccc1O`, the growth was 110%.

Take `O=C(/C=C/c1ccc(Cl)cc1)c1ccc(NC(=O)N2CCN(c3cc4c(cc3F)c(=O)c(C(=O)O)cn4C3CC3)CC2)cc1`: the growth was 96.4%.

Regarding `Cc1cc2nc3c4cc([N+](=O)[O-])ccc4n(CCN(C)C)c3nc2cc1C`, the growth was -15.7% (active).

On to `COc1cc(C2C3=C(COC3=O)N(CCO)c3cc4c(cc32)CCC4)cc(OC)c1OC` (stereo not given), for which the growth is 10.9%.

As for `CCN1C(=O)/C(=C/C(=O)OC)S/C1=N\NC(=O)c1cc2ccc1/C=C\c1ccc(cc1)/C=C\2`, the growth is 68.4%.

For `OC(c1ccc(F)c(C(F)(F)F)c1)c1cnccc1NC1CCCCC1` (stereo not given), the growth was 64.7%.

For `CC(=O)c1cc2c(N)c(C(=O)Nc3cccc4ccncc34)sc2nc1C`, the growth was 87.1%.

`Cc1ccc(S(=O)(=O)NNC(=O)/C(=C\c2ccc(Cl)cc2)c2nc3ccccc3s2)cc1`: the growth was 79.5%.

With `C#Cc1cccc(NC(=O)c2cccc(NC(=O)CCl)c2)c1`, the growth was -63.4% [8.25 µM] (active).

As for `COc1ccc(C(C)=O)c(OC)c1`, the growth is 106%.

Take `CCCOc1ccc(/C=N/Nc2cc(C)nc3ccc(Br)cc23)cc1`: the growth is -20.9% (active).

For `Cc1cc2nc3c4ccc(Br)cc4n(CCN(C)C)c3nc2cc1C`, the growth was 1.66% (active).

As to `C=C(C)[C@@H]1CC[C@]2(C(=O)N[C@H](CO)Cc3ccccc3)CC[C@]3(C)[C@H](CC[C@@H]4[C@@]5(C)CCCNC(C)(C)[C@@H]5CC[C@]43C)[C@@H]12`, the growth was -82.3% (active).

As for `CCN(c1ccccc1)S(=O)(=O)c1cc([N+](=O)[O-])ccc1Cl`, the growth was 75.7%.

Consider `O=S(=O)(NCCCNc1nccc(-c2c(-c3cccc(F)c3)nc3sccn23)n1)c1cccc(F)c1`, for which the growth is 22.6%.

Regarding `NS(=O)(=O)c1ccc(Cn2c(SCC(=O)N/N=C/c3ccccc3O)nc3ccccc3c2=O)cc1`, the growth was 75%.

For the compound `Cc1ccc(NC(=O)c2cc(-c3nc4ccccc4s3)c(=O)n(NS(=O)(=O)c3ccc(Cl)cc3)c2N)cc1`, the growth is 96%.

As for `CCNC(=O)Oc1ccc(/C(=C(\C)c2ccccc2)c2ccc(OCCCN(C)C)cc2)cc1`, the growth is 52.1%.

As to `Cn1nc(CC#N)c2c(=N)n(N)cnc21`, the growth is 111%.

Consider `COc1cc2c(c(OC)c1OC)-c1ccc(NNC(=S)N(Cc3cccc(C[N+](Cc4cccc(CNC56CC7CC(CC(C7)C5)C6)c4)(Cc4cccc(CNC56CC7CC(CC(C7)C5)C6)c4)Cc4cccc(CN(C(=S)NNc5ccc6c(cc5=O)[C@@H](NC(C)=O)CCc5cc(OC)c(OC)c(OC)c5-6)C56CC7CC(CC(C7)C5)C6)c4)c3)C34CC5CC(CC(C5)C3)C4)c(=O)cc1[C@@H](NC(C)=O)CC2` (stereo not given in full), for which the growth was 9.96% (active).

For the compound `C=C1C(=O)O[C@H]2[C@H]1CC/C(CNS(=O)(=O)c1cccc3ccccc13)=C\CC[C@@]1(C)O[C@@H]21`, the growth is -25% (active).

For `CNC(=O)c1cc(Cn2nc(C)c(NC(=O)Nc3ccc(Cl)c(C(F)(F)F)c3)c2C)ccn1`, the growth was 98%.

Regarding `CCOC(=O)c1cc(C(=O)c2ccc(OC)cc2)n2ccc(/C=C/c3cc[n+](CC(=O)c4ccc(OC)cc4)cc3)cc12`, the growth was 85.9%.

For the compound `CCc1c(Cl)nc(N)nc1Nc1ccc(C)c(C)c1`, the growth is 55.7%.

Take `COc1cc2oc(-c3cccc(C(=O)Nc4ccccc4)c3)cc(=O)c2c(O)c1OC`: the growth was 92.8%.

For the compound `C[C@H](c1nc2ccc(N)cc2[nH]1)[C@H]1CC[C@H]2[C@@H]3CCC4=CC(=O)CC[C@]4(C)[C@H]3CC[C@]12C`, the growth is 67.8%.

For the origin of these results see PubChem BioAssay (NCI).
